BLM helicase inh – inhibitors of human Bloom syndrome helicase BLM; P54132; recombinant BLM DNA unwinding, fluorescence dequenching; Potency, µM (series often up to 56.1 µM), hits mostly inhibitors; 350,000 compounds, 0.2% hits; AID 2528; further: nearly all actives have a fitted effect of over 35% in size
RECQ1 helicase – RECQ1 (human) helicase inhibition; RECQ1 DNA unwinding, red fluorescence kinetic read; Potency, µM (top dose mostly 57.3 µM), usual class: inhibitors; 240,000 compounds, 0.54% hits; AID 2549; further: nearly all actives have a fitted effect of over 30% in size
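RECQ1T1 50 nM; forked duplex (20 bp + 30-nt ss tails) 200 nM, ATP 2 mM final; pH 8.0, 2 mM MgCl2, 2.5 ug/ml poly(dI-dC); 15 min compound preincubation; discontinuous kinetic read over 2 h at RT.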
KAT2A inh – GCN5L2 (KAT2A) acetyltransferase inhibition; Q92830; Potency, µM (titrated, usually from 58.9 µM), most hits filed as inhibitors; AID 504327; 390,000 compounds, 0.21% hits; GCN5L2 HAT assay, ThioGlo1 CoA-SH fluorescence
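GCN5L2 (20nM final) in 50mM HEPES, 0.1mM EDTA pH 7.5, 0.01% Tween-20 was preincubated 15 min at room temperature with compound, then given ThioGlo1 (50uM), H3(1-25) peptide (75uM) and acetyl-CoA (70uM); CoA-thiol fluorescence (Ex340/Em540) was read at 0 and 20 min.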
APEX1 inh – blocks human APE1 abasic DNA cleavage. recombinant APE1, TAMRA/BHQ-2 abasic DNA cleavage fluorescence. 350,000 compounds, 0.35% hits. AID 2517. P27695. Potency, µM (titrated, usually from 65.8 µM), usual class: inhibitors; further: nearly all actives have a fitted effect of over 55% in size
Target sequence (P27695 whole entry, looked up): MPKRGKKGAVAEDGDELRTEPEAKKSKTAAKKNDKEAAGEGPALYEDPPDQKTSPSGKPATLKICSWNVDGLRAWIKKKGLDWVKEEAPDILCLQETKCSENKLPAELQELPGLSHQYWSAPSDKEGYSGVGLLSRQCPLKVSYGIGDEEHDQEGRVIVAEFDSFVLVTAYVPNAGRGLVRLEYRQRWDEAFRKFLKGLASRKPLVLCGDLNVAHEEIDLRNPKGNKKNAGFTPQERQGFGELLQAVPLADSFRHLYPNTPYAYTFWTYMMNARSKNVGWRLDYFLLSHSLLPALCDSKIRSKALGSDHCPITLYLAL
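Endonuclease cleavage of a quenched abasic-site DNA duplex (50 nM) by APE1 (0.75 nM) was tracked by TAMRA dequenching. Compounds were preincubated with enzyme 15 min at room temperature; data normalized to buffer-only and DMSO wells plus NSC13755 control.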
RGS4 inhibitor – blocks human RGS4-accelerated GTP hydrolysis; Potency, µM (series often up to 114 µM), most hits filed as inhibitors; 390,000 compounds, 0.039% hits; Transcreener GDP fluorescence polarization, RGS4-accelerated GTP hydrolysis; further: nearly all actives have a fitted effect of over 75% in size
Target sequence (P49798 whole entry, looked up): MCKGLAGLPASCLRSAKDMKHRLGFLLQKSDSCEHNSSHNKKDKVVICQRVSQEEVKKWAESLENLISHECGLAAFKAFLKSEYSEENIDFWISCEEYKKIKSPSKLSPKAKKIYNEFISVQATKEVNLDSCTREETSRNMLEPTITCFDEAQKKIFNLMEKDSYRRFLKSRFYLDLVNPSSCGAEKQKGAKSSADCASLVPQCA
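MLSMR compounds (23 nl, pin-transferred) preincubated 10 min at room temperature with a 500nM (2x) first reagent, then RGS4 at 900nM (2x) plus Transcreener GDP mix added; fluorescence polarization (620/688 nm) read before and after 90 min at 30 °C.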
TDP1 block – blocks human tyrosyl-DNA phosphodiesterase 1. recombinant TDP1, AlphaScreen DNA substrate cleavage. Potency, µM (top dose mostly 130 µM), hits mostly inhibitors. Q9NUW8. 350,000 compounds, 0.28% hits. AID 485290; further: nearly all actives have a fitted effect of over 40% in size
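Steps: enzyme plus compound, 15 min RT; add biotin/phosphotyrosine-FITC oligonucleotide (15 nM final), react 5 min; add donor/acceptor beads (10 ug/ml final), 10 min; read AlphaScreen. Tdp1 at 1 nM final.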
Of the large screens only hits and unclear results are named; the others gave an inactive call; ! = repeats disagree. Only some compounds are listed: those with a hit (about 0.87% of all), similar ones and a draw of the others. The call rests on the fitted dose curve; in most records, active means well fitted curve in the direction sought with a large enough effect; inconclusive means small, poorly fitted or top-dose-only effect, or another doubt; inactive means no such curve, though single readings can be large; an effect the other way counts as inactive or inconclusive.

Fc1ccc(CSc2ccc(-c3ccco3)nn2)cc1	none
CC(NC(=O)CSc1nc2sc3c(c2c(=O)n1-c1ccccc1)CCCC3)c1ccccc1 (stereo not drawn)	none
COC(=O)c1ccc(COc2ccc(/C=N/Nc3cccc(C(=O)O)c3)cc2)cc1	APEX1 inh inconclusive, TDP1 block 40µM
CCN(CC)c1ccc(NC(=O)CN2C(=O)c3cccnc3Oc3ccccc32)c(C)c1	none (no result: RECQ1 helicase, APEX1 inh)
COc1ccc(NC(=O)COC(=O)CCC2CCCC2)c(OC)c1	none (no result: BLM helicase inh, RECQ1 helicase)
COc1cc(OC)c2c(c1)OC(c1ccccc1)CC2=O (stereo not drawn)	RGS4 inhibitor 5.3µM
O=C(O)CCCN1C(=O)/C(=C/c2ccc(-c3nc4ccccc4s3)o2)SC1=S	none
CC1CC=CC2C1C(=O)N(Cc1ccccc1)C2c1ccc(F)c(Br)c1 (stereo not drawn)	none (no result: KAT2A inh)
O=C(Nc1ccc2nsnc2c1)N1CCCCC1	APEX1 inh inconclusive
O=C(O)c1cccc(N/N=C/c2ccc(OC(F)(F)F)cc2)c1	none (no result: RECQ1 helicase, TDP1 block)
COc1ccc(CC(=O)OC(C)C(=O)c2ccc(C)cc2)cc1 (stereo not drawn)	TDP1 block 79µM (no result: RECQ1 helicase)
O=c1cc(-c2ccc(O)cc2)oc2cc(O)cc(O)c12	APEX1 inh 25µM!, RGS4 inhibitor inconclusive
O=c1cc(-c2cccc(O)c2O)oc2ccccc12	RECQ1 helicase 6.3µM (no result: KAT2A inh, RGS4 inhibitor)
CCCCNc1c2c3c(cccc3n(C)c1=O)C(=O)c1ccccc1-2	RECQ1 helicase 32µM (no result: TDP1 block)
O=c1c(-c2ccccc2)coc2cc(O)cc(O)c12	BLM helicase inh 22µM, KAT2A inh 28µM, APEX1 inh inconclusive (no result: RGS4 inhibitor)
Cc1noc(C)c1-c1ccc2ncnc(NC3CCCc4ccccc43)c2c1 (stereo not drawn)	none (no result: KAT2A inh, RGS4 inhibitor)
CN(C)CCCNc1c2ccccc2nc2ccccc12	APEX1 inh 9.5µM (no result: RECQ1 helicase, TDP1 block)
COc1ccc(C(=O)Nc2nc3c(s2)Cc2cc(OC)ccc2-3)cc1	BLM helicase inh inconclusive, APEX1 inh inconclusive
COc1cccc2c1-c1c(O)cccc1C2=O	none (no result: RECQ1 helicase, TDP1 block)
Oc1cccc(/C=N/NC(=S)NCCN2CCOCC2)c1O	RECQ1 helicase 13µM, APEX1 inh inconclusive
Cc1cccc(C)c1NC(=O)CN1C(=O)S/C(=C\c2cccn2C)C1=O	none
CCOc1c(Cl)cc(C(=O)N(Cc2ccc(N(C)C)cc2)Cc2ccco2)cc1Cl	none (no result: RECQ1 helicase, APEX1 inh)
Cc1onc(-c2ccccc2Cl)c1C(=O)Nc1nnc(C2CCCCC2)s1	none (no result: BLM helicase inh, RECQ1 helicase, KAT2A inh, APEX1 inh, TDP1 block)
COc1cc2oc(=O)ccc2cc1O	none (no result: RGS4 inhibitor)
NC(N)=NCC1COc2ccccc2O1 (stereo not drawn)	none (no result: RECQ1 helicase, APEX1 inh, RGS4 inhibitor)
O=C(NN1C(=O)CSC1=S)C(=O)NN1C(=O)CSC1=S	RECQ1 helicase 10µM, APEX1 inh 2.2µM (no result: TDP1 block)
CC1(C)CC2C1CC[C@]1(C)CCC3C(C(=O)O)CC(=O)O[C@]32C1 (stereo partly drawn)	KAT2A inh 7.9µM (no result: RGS4 inhibitor)
CN(C)CCCNc1nc(-c2ccccc2)nc2ccccc12	none
CCOc1ccccc1C(=O)N/N=C/c1coc2ccc(C)cc2c1=O	TDP1 block 35µM (no result: RECQ1 helicase)
Fc1ccc(NC(=S)Nc2cccc3cnccc23)cc1	BLM helicase inh 22µM
O=C(O)C1Nc2c(Cl)cc(Cl)cc2C2C=CCC12 (stereo not drawn)	BLM helicase inh inconclusive, KAT2A inh 3.5µM, APEX1 inh 13µM, RGS4 inhibitor inconclusive (no result: RECQ1 helicase, TDP1 block)
O=C(O)CN1C(=O)/C(=C/c2ccc(N3CCCCC3)o2)SC1=S	RGS4 inhibitor inconclusive, TDP1 block 50µM
Cc1ccccc1OCC(=O)NCC(c1ccc(Cl)cc1)N1CCCCC1 (stereo not drawn)	none (no result: RECQ1 helicase, APEX1 inh)
O=c1cc(-c2ccc(O)c(O)c2)oc2ccc3ccccc3c12	APEX1 inh 0.42µM (no result: BLM helicase inh, RECQ1 helicase, TDP1 block)
COc1cc2c(c(OC)c1OC)-c1c(cc(OC)c(OC)c1OC)CC(C)C(C)C2 (stereo not drawn)	none (no result: RGS4 inhibitor)
Cc1ccc(CNc2ccc(N3CCN(C(=O)OC(C)(C)C)CC3=O)cc2)cc1	none (no result: BLM helicase inh, RECQ1 helicase, KAT2A inh, RGS4 inhibitor, TDP1 block)
COc1cc(N=c2ssnc2Cl)c(OC)cc1Cl	KAT2A inh 11µM, RGS4 inhibitor inconclusive
CN(C)S(=O)(=O)c1cccc(NC(=S)Nc2cccc3cnccc23)c1	BLM helicase inh 13µM, RGS4 inhibitor inconclusive
COc1ccc(OC)c(N=c2ssnc2Cl)c1	KAT2A inh 28µM

High-throughput results as filed in PubChem BioAssay.
